Screen size: about 310,000 compounds; about 14,000 (4.5%) showed an effect of 50% or more. The effect is printed as a negative number. The entries come from a sample that favours strong results as a whole.
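Further: peak tail current of the secondary pulse compared with the same well before compound.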

The test deals with human ether-à-go-go-related gene (hERG) potassium channel (human, UniProt Q12809). Description: primary screen, population patch clamp on CHO cells stably expressing hERG; higher = less effect of the substance.
Sequence of human ether-à-go-go-related gene (hERG) potassium channel (Q12809 whole entry, looked up): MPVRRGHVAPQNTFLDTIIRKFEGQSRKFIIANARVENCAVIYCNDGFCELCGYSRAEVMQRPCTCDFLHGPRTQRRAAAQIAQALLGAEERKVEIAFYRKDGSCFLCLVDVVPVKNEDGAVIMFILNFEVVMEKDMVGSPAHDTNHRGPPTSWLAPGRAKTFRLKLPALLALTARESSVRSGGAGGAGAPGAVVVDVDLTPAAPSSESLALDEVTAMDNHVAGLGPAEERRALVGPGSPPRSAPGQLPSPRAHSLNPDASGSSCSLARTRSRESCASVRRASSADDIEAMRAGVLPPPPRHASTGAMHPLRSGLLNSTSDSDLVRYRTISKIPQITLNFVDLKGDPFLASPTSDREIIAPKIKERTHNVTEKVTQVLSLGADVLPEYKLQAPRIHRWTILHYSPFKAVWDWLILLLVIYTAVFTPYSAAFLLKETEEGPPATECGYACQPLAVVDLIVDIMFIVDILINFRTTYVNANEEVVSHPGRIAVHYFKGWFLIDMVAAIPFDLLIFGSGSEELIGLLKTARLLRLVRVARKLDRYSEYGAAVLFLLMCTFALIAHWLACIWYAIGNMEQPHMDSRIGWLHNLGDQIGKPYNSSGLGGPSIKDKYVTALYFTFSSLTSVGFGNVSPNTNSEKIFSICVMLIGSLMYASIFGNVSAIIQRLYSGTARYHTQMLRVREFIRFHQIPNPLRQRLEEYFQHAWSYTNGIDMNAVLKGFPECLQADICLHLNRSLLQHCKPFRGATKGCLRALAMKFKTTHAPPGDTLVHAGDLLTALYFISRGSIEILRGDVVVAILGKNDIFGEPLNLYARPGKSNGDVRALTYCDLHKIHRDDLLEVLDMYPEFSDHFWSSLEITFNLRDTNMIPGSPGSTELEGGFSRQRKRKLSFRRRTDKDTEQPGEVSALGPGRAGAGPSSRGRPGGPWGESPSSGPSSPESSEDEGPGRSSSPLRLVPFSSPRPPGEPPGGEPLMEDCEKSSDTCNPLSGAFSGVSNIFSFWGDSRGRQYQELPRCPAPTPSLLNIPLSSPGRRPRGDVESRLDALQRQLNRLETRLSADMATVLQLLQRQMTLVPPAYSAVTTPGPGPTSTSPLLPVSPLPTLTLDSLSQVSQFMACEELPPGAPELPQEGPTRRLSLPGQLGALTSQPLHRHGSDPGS
Consider `Cc1ccc(CN2CCN(Cc3cccc4c3OCO4)CC2CCO)cc1` (stereo not shown), for which the “hERG current change (%, negative = inhibition) at 10uM” value is listed as -51.2%.
In the case of `CCc1ccc(OCC(=O)Nc2cc(S(=O)(=O)CC)ccc2O)cc1` it was -0.287%.
In the case of `O=C(O)c1ccc(N/N=C/c2cccc(C(F)(F)F)c2)cc1` it was 27.3%; in that of `Cn1c(=S)[nH]c2c(c1=O)C(C)(C)Cc1ccccc1-2`, 10.9%; in that of `O=C1Nc2ccccc2N(O)N1c1cc(-c2ccc(Cl)cc2)[nH]n1`, 22.9%.
Regarding `O=C(NCc1ccccc1)/C(=C\c1ccc([N+](=O)[O-])cc1)NC(=O)c1ccco1`, the “hERG current change (%, negative = inhibition) at 10uM” value is reported as -60.9%.
For the molecule `COC(=O)/C(=N/Nc1ccccc1C)Sc1nnc(C(O)c2ccccc2)n1-c1ccccc1` (stereo not shown), the “hERG current change (%, negative = inhibition) at 10uM” value turned out to be 13.3%.
Regarding `O=C(Cn1c(=O)c(=O)n(Cc2ccccc2)c2ccc(Cl)cc21)Nc1ccc(F)cc1F`, the “hERG current change (%, negative = inhibition) at 10uM” value turned out to be 21.3%.
In the case of `Cc1cc(NCCN2CCOCC2)c2ccc3ccccc3c2n1` it was -69.5%.
To `N/C(Cc1ccc([N+](=O)[O-])cc1)=N\OC(=O)Cc1ccccc1` belongs -50.7%; to `Cc1ccc(-n2nnnc2Sc2nc([N+](=O)[O-])nn2C)c(C)c1`, -27.6%; to `COc1ccc([C@@H]2CC=C(C(=O)O)CN2S(=O)(=O)c2ccc(Cl)cc2)cc1`, 7.54%.
On to `COc1ccc(Cn2c(SC)nc3ccccc32)cc1[N+](=O)[O-]`, for which the “hERG current change (%, negative = inhibition) at 10uM” value is 13.9%.
To `Cc1ccccc1-c1nc(CN2CCC(C(=O)NCCCN3CCCC3)CC2)c(C)o1` belongs 14.4%.
`Cc1cccc(C(C)Nc2ccc([N+](=O)[O-])cn2)c1` (stereo not shown): the “hERG current change (%, negative = inhibition) at 10uM” value is reported as -68.9%.
In the case of `Cc1cc(C)cc(NC(=O)[C@H](NC(=O)[C@@H]2Cc3ccccc3CN2)c2ccccc2)c1` it was -0.0454%; in that of `O=C(Cn1cnc([N+](=O)[O-])c1)Nc1ccccc1C(F)(F)F`, -14.3%.
In the case of `Cc1ccn2c(NC(=O)c3ccco3)c(-c3ccccc3)nc2c1` it was -23.7%; in that of `COc1cccc(C2=NOC(C(=O)Nc3ccc(OC)c(OC)c3)C2)c1` (stereo not shown), -11.8%.
In the case of `COCCCNCCOCCOc1ccc(Cl)cc1Br.O=C(O)C(=O)O` it was -51.9%; in that of `COC(=O)c1cccc(Nc2nc(-c3ccncc3)nc3ccccc23)c1`, 28.5%.
For the molecule `CCCCC(=O)NC(=S)Nc1nnn(CCC)n1`, the “hERG current change (%, negative = inhibition) at 10uM” value is 9.55%.
As for `O=C(NCC1CCN(c2ccc(S(=O)(=O)N3CCOCC3)cc2)CC1)c1cccc(Cl)c1`, the “hERG current change (%, negative = inhibition) at 10uM” value is -12.4%.
In the case of `O=C(C1CCN(c2nnc(-n3cccc3)s2)CC1)N1CCN(c2cccc(C(F)(F)F)c2)CC1` it was -22.8%; in that of `CCOc1ccc(CCNC(=O)CN2C(=O)COc3ccc(S(=O)(=O)N4CCOCC4)cc32)cc1`, -6.84%; in that of `COc1nc(-c2ccccc2)c2c(c1C#N)CC(C)(C)OC2`, -11.2%.
With `CCc1ccc(/C=C2\Oc3cc(OS(C)(=O)=O)ccc3C2=O)cc1`, the “hERG current change (%, negative = inhibition) at 10uM” value amounted to 11.8%.
For `O=C(CN1CCCCCCC1)N/N=C/c1ccc(F)c(F)c1`, the “hERG current change (%, negative = inhibition) at 10uM” value is -33.7%.
To `Cc1cccc(Nc2ccc([N+](=O)[O-])cn2)c1` belongs 10.9%; to `Cc1ccc(C(=O)CCC(=O)N2CCC(C(N)=O)CC2)cc1`, 32%.
To `COc1cccc(CN(C)C(=O)c2ccc(OCC(=O)Nc3cccc(C(F)(F)F)c3)c(OC)c2)c1` belongs -26.2%; to `COc1ccc(CCNC(=O)Cn2c(=O)n(CC3CCCO3)c(=O)c3ccccc32)cc1OC` (stereo not shown), -0.738%; to `CCCC(NCC(O)COc1ccc(-c2ccccc2)cc1)c1ccccc1` (stereo not shown), 10.3%.
To `COc1cccc(CN2CCNC(=O)C2CC(=O)NCCc2ccccn2)c1` (stereo not shown) belongs 9.8%.
In the case of `Nc1ccc(-c2nnc(-c3ccc(-c4ccccc4)cc3)o2)cc1`, the “hERG current change (%, negative = inhibition) at 10uM” value was 4.31%.
For the molecule `COc1ccc(Nc2nnc(SCc3cn4c(C)cccc4n3)s2)cc1`, the “hERG current change (%, negative = inhibition) at 10uM” value was -52.2%.
In the case of `O=C(CN1CCN(S(=O)(=O)c2ccc(Cl)cc2)CC1)Nc1ccc2c(c1)OCCO2` it was -5.94%; in that of `CCOC(=O)N1CCC(Nc2c(-c3ccccc3)c(=O)c2=O)CC1`, -23.2%; in that of `O=C(Nc1cccc(-n2cnnn2)c1)c1ccc(Cl)cc1Cl`, 4.58%.
In the case of `O=C(O)c1ccccc1N/N=C/c1cc(Br)cc(Br)c1O` it was 11.6%; in that of `O=c1[nH]c(=O)n(CCc2ccccc2)c(O)c1C=NCCCn1ccnc1`, -2.66%; in that of `O=C(CN1CCN(c2ccc([N+](=O)[O-])cc2)CC1)c1ccccc1`, -75%.
In the case of `COC(=O)c1[nH]c2ccccc2c1NC(=O)CN1CCC(C(N)=O)(N2CCCCC2)CC1` it was -35.1%; in that of `CC[N+](C)(CC)CC(O)COCC1COc2ccccc2O1.[I-]` (stereo not shown), 1.73%.
In the case of `COc1cc(NC(=O)NS(=O)(=O)c2ccc(C)cc2)cc(OC)c1`, the “hERG current change (%, negative = inhibition) at 10uM” value turned out to be -1.04%.
With `COc1ccc2c(c1)cc1n2CCN2CCCN=C12.Cl`, the “hERG current change (%, negative = inhibition) at 10uM” value is given as -51.6%.

For the origin of these results see publication PMC4336329 (PLoS ONE, 2015).
